BAZ2B inh = blocks human BAZ2B; AID 504333; hit rate 4.4% among 360,000; Potency, µM (top dose mostly 114 µM), for the others: at the top dose activity change, negative = inhibition, most hits filed as inhibitors; Q9UIF8; AlphaScreen BAZ2B-H3K14Ac peptide displacement; also: % is scaled to controls: 0 for no effect and ±100 for the full control effect; nearly all actives have a fitted effect of over 60% in size
Target sequence (Q9UIF8 whole entry, looked up): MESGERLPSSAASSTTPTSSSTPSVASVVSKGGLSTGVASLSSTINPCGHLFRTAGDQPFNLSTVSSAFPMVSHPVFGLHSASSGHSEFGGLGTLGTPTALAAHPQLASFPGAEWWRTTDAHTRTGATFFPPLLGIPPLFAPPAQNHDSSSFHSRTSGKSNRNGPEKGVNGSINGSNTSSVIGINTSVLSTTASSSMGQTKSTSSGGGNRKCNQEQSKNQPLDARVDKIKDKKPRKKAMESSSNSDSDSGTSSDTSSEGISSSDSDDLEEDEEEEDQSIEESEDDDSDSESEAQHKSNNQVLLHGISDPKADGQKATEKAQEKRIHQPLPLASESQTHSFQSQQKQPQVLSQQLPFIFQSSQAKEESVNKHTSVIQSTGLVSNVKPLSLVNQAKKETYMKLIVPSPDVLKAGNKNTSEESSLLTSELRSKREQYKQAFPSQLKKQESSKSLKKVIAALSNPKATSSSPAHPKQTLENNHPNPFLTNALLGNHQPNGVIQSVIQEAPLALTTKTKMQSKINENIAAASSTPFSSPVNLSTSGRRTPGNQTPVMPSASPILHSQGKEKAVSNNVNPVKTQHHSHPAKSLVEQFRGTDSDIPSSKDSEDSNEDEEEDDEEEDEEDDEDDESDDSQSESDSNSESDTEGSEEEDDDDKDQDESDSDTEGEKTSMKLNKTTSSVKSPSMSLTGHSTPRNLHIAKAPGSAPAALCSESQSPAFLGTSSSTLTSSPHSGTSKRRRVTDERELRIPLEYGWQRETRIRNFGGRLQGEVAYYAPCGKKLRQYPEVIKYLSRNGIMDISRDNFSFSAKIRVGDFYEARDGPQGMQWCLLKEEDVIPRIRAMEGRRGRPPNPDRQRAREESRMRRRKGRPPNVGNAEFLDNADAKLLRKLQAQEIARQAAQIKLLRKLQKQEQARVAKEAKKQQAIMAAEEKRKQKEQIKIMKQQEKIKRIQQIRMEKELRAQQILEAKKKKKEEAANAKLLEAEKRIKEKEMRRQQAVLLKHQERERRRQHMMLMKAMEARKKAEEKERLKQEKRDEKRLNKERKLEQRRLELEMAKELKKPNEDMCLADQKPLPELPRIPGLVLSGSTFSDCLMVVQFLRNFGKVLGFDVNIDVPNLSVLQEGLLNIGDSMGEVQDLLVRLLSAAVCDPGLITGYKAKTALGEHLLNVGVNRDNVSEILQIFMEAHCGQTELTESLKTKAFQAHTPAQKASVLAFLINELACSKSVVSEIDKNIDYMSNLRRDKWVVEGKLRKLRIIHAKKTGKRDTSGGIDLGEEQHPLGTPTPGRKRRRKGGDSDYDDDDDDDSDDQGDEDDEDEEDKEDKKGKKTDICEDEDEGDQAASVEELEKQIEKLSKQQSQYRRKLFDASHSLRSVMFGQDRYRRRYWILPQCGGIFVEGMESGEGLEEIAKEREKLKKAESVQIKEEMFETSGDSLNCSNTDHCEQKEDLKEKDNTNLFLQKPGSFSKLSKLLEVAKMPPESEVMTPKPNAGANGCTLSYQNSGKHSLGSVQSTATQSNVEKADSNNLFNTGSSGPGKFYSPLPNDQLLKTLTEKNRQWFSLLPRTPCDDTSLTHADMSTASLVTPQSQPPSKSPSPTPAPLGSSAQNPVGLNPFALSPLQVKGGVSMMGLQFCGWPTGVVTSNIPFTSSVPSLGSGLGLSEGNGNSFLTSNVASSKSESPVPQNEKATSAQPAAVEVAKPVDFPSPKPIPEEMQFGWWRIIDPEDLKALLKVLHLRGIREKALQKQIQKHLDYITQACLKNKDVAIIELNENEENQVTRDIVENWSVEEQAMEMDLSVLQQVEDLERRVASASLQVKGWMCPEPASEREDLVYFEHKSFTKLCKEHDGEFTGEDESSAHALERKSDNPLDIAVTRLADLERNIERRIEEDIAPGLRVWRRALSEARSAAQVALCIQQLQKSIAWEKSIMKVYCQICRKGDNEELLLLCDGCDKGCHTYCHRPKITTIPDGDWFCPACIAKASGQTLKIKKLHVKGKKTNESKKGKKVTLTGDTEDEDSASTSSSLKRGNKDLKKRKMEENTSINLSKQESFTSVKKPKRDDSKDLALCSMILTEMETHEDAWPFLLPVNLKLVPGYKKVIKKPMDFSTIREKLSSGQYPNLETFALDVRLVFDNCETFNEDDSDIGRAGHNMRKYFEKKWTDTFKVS
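Compounds, titrated to a top concentration of 110 uM, were incubated 30 min at room temperature with preformed BAZ2B/acetyl-K14 H3 peptide complex (50 nM each). Proximity signal was measured by AlphaScreen after 20 min with beads.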
Sfp PPTase inh = blocks B. subtilis Sfp PPTase activity; Q9F4F7; hit rate 3.5% among 310,000; Potency, µM, for the others: largest response in the series, negative = inhibition, hits mostly inhibitors; Biochemical Sfp PPTase activity, qHTS;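 also: the enzyme is Sfp with the accession as filed and its product quenches rhodamine fluorescence; 0% = enzyme reaction without inhibitor and -100% = no enzyme wells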
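After 15 min at room temperature with compound, 15 nM Sfp received 5 uM rhodamine-CoA plus 12.5 uM BHQ-2-ybbR (50 mM Hepes pH 7.6, 10 mM MgCl2). Rate came from the fluorescence difference over 30 min, ex 525/em 598 nm.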
HP1b binding inh = inhibitors of HP1-beta chromodomain binding to methylated histone tails. hit rate 0.56% among 390,000. P83916. Potency, µM (top dose mostly 114 µM), for the others: top-dose activity change, negative = inhibition, actives largely listed as inhibitors. AlphaScreen HP1-beta / biotin-H3K9me3 peptide binding; also: nearly all actives have a fitted effect of over 70% in size
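AlphaScreen: HP1-beta (50 nM) preformed 30 min with biotin-H3(1-18)K9me3 peptide (50 nM) in PBS pH 7.4, 0.01% Tween-20. Compound added for 30 min at RT, then streptavidin donor/nickel chelate acceptor beads (10 ug/mL) for 30 min.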
TDP1 block = inhibitors of human tyrosyl-DNA phosphodiesterase TDP1. recombinant TDP1, AlphaScreen DNA substrate cleavage. Potency, µM (titrated, usually from 130 µM), inactives show at the top dose activity change, negative = inhibition, most hits filed as inhibitors. hit rate 0.28% among 350,000. AID 485290; also: % is scaled to controls: 0 for no effect and ±100 for the full control effect; nearly all actives have a fitted effect of over 40% in size
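E. coli-derived human Tdp1, 1 nM final. Cpd preinc 15 min RT; substrate 15 nM final, 5 min RT; AS bead mix 10 ug/ml final, 10 min RT. Signal loss = tyrosine-FITC cleavage. No-enzyme wells = max signal.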
G9a block = G9a (human) methyltransferase inhibition | Potency, µM (top dose mostly 102 µM), for the others: at the highest dose activity, negative = inhibition, most hits filed as inhibitors | G9a H3K9 monomethylation, AlphaScreen, 2 h | Q96KQ7 | hit rate 8.8% among 350,000; also: % is scaled to controls: 0 for no effect and ±100 for the full control effect; nearly all actives have a fitted effect of over 75% in size
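Methyltransferase reactions run at room temperature for 2 h (20 nM enzyme, 500 nM biotin-H3K9 peptide, 20 uM SAM) after a 15 min compound preincubation; product detected by AlphaScreen beads and anti-H3K9me1 antibody.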
JMJD2A Tudor inh = blocks the human JMJD2A Tudor domain | hit rate 4.4% among 390,000 | O75164 | Potency, µM (highest dose often 114 µM), without a hit: top-dose activity change, negative = inhibition, usual class: inhibitors | AlphaScreen JMJD2A-Tudor / H3K4me3 peptide binding; also: % is scaled to controls: 0 for no effect and ±100 for the full control effect; nearly all actives have a fitted effect of over 50% in size
* marks the source's active call; other numbers are inactive results; i = inactive; ? = inconclusive; nt = no result shown; [ ] = remark or other dose. An excerpt weighted towards active compounds, which were near 12% of everything screened. Calls follow the shape of the dose curve; as a rule, active = well fitted curve in the direction sought with a large enough effect; inconclusive = small, poorly fitted or top-dose-only effect, or another doubt; inactive = no such curve, though single readings can be large; an effect the other way counts as inactive or inconclusive. Potency is read from the fitted curve at half-maximal effect.

SMILES	BAZ2B inh	Sfp PPTase inh	HP1b binding inh	TDP1 block	G9a block	JMJD2A Tudor inh
N#Cc1c(Nc2ccccc2)sc(C(=O)c2ccccc2)c1N	?	-18%	-25%	5%	10µM*	?
CC(=O)Nc1ccc2nc(-c3ccncc3)[nH]c2c1	?	-1%	23%	7%	5%	-25%
CN(CC(=O)NC1CC(C)(C)NC(C)(C)C1)S(=O)(=O)c1ccc(Br)cc1	1%	10%	3%	1%	25%	-16%
COc1ccccc1Nc1nc(-c2ccccc2)c(CC(=O)O)s1	-25%	nt	24%	-3%	?	-14%
COc1cc2nc(=S)n3[nH]c(CCn4c(C)nc5ccccc54)nc3c2cc1OC	-6%	?	64%	3%	?	?
Oc1c(Cl)cc(Cl)cc1CNc1nccs1	0%	6%	16%	4%	79µM*	-13%
CC(C)c1ccc(C2=NC(c3ccncc3)=Nc3ccc(F)cc3N2)cc1	?	nt	-3%	9%	-34%[59 µM]	?
CN(C)c1cccc(NC(=O)CCc2ccccc2)c1	?	1%	?	7%	3.2µM*	12%[11.4 µM]
O=C(c1ccccc1Br)N1CCC(c2nc3ccccc3o2)CC1	-13%	nt	25%	4%	-2%[59 µM]	-10%
Cc1ccc(NC(=O)CC2Sc3ccc(C(F)(F)F)cc3NC2=O)cc1 (stereo unspecified)	-2%	nt	61%	7%	-5%[59 µM]	-11%
Cc1cc(C)c(NC(=O)c2cc3c(nc4sccn43)s2)c(C)c1	-3%	-19%	38%	-1%	50µM*	2%
COc1ccc(Nc2cc(C)c3c(O)cccc3n2)cc1	45µM*	?	-13%	nt	nt	-28%[11.4 µM]
Cn1c(C=O)c(C#Cc2ccccc2)c2ccccc21	420%	nt	i	20µM*	-4%[0.501 µM]	412%
CCN1CCN(c2nc3c(C)cccn3c(=O)c2/C=C(\C#N)S(=O)(=O)c2ccc(C)cc2)CC1	?	-13%	13%	12%	50µM*	?
C[C@@H]1NC(=O)[C@H](CCCN=C(N)N)NC(=O)c2cc([N+](=O)[O-])cc(I)c2OCC[C@@H](C(=O)NC(CC(=O)O)C(N)=O)NC1=O (stereo partly specified)	-28%	-12%	nt	0%	40µM*	nt
CC1CCC(NC(=O)C(NC(=O)c2ccccc2)C(C)C)CC1 (stereo unspecified)	24%	-1%	27%	1%	6%	1%
COc1ccccc1N1CCN(/N=C/C=C\c2ccco2)CC1	50µM*	79µM*	-55%	6%	35µM*	56µM*
COc1ccc(OC)c(NC(=O)Cn2c(=O)n(CC3CCCO3)c(=O)c3cc(OC)c(OC)cc32)c1 (stereo unspecified)	-27%	17%	15%	5%	-2%	-19%
O=C(c1cccc(F)c1)N1CCC2(CCCN(c3ncccn3)C2)CC1	nt	5%	nt	nt	8%[12.7 µM]	nt
CC1(C)C(O)C=C[C@@]2(C)C1CC(=O)O[C@@]1(C)C3=CC(=O)OC(c4ccoc4)[C@]3(C)CCC21 (stereo partly specified)	nt	-5%	nt	6%[56.1 µM]	-17%[2.33 µM]	nt
CCN1/C(=C2/SC(=S)N(C)C2=O)C=Cc2cc(C)ccc21	nt	nt	8%	nt	nt	-23%
CCN(CC)c1ccc(NC(=O)C2=CCN(S(=O)(=O)c3ccc(F)cc3)CC2)c(C)c1	?	-5%	-7%	4%	11µM*	?
O=c1[nH]nc(CNc2ccc(O)cc2)c2ccccc12	?	?	10%	2%	11µM*	-21%
CC(=O)Nc1ccc(C(=O)/C=C/c2ccco2)cc1	56µM*	13µM*	-26%	nt	10µM*	?
O=C(CN1C(=O)C2CC=CCC2C1=O)Nc1ccc(Br)cc1 (stereo unspecified)	0%	17%	20%	1%	0%	-13%
SMILES	BAZ2B inh	Sfp PPTase inh	HP1b binding inh	TDP1 block	G9a block	JMJD2A Tudor inh
C[C@@H]1C[C@H]2[C@H]3C[C@@H](F)C4=CC(=O)C=C[C@]4(C)[C@@]3(Cl)[C@@H](O)C[C@@]2(C)[C@@H]1C(=O)COC(=O)C(C)(C)C	nt	15%	nt	4%	1%[12.7 µM]	nt
Cn1cc(CNC(=O)CC2C(=O)NCCN2CC(C)(C)C)cn1 (stereo unspecified)	2%	14%	10%	3%	50µM*	-4%
CCC(=C(c1ccc(OC)cc1)c1ccc(OC)cc1)c1cn(CC(O)CN(CCO)CCO)c2ccccc12 (stereo unspecified)	35µM*	?	-6%	5%	40µM*	45µM*
O=C1/C(=C/c2cccs2)NC(=S)N1C1CC1	-33%	-3%	14%	-4%	40µM*	40µM*
CCCCC[C@H](O)/C=C/C=C/C=C/[C@@H](O)C/C=C\CCCC(=O)O	nt	-9%	nt	4%	nt	nt
Fc1ccccc1N=C1NN=C(c2ccccc2)CS1	-39%	?	-1%	2%	?	-29%
COC(=O)c1cc(NC(=O)c2sc3ncn(Cc4cccc(F)c4)c(=O)c3c2C)cc(C(=O)OC)c1	4%	nt	32%	2%	-6%[59 µM]	-4%
S=c1[nH]c2cc(-c3ccccc3)ccc2o1	?	?	14%[57 µM]	6%	10µM*	-20%
O=C(c1ccc(Br)cc1)c1cc2ccc(O)cc2oc1=O	-39%	?	-2%	nt	71µM*	?
CCCCn1c(N)c(N(Cc2ccccc2OC)C(=O)COc2ccccc2C#N)c(=O)[nH]c1=O	2%	4%	31%	0%	nt	-5%
CCOP(=O)(OCC)C(NC(C)=O)C(=O)c1ccccc1 (stereo unspecified)	-11%	20%	32%	5%	-28%	-8%
C[C@@H]1CC2(OC3C[C@@]4(C)C5=CC[C@H]6C(C)(C)C(O[C@@H]7OC[C@@H](O)[C@H](O)[C@H]7O)CC[C@@]67C[C@@]57CC[C@]4(C)C31)OC(O)C1(C)OC21 (stereo partly specified)	nt	nt	nt	10%	nt	nt
O=C(Nc1ccc(Cl)c(Cl)c1)c1ccccc1	11%	nt	61%	-12%	-7%[2.33 µM]	18%
COc1ccc(/C=C2\Sc3ccc(C(=O)NCC4CCCO4)cc3N(C)C2=O)cc1 (stereo unspecified)	-37%	50µM*	-4%	1%	13µM*	?
Oc1cccc(C=NN=C2c3ccccc3-c3ccccc32)c1	nt	nt	?	nt	nt	45µM*
Cc1ccc(C(C[N+](=O)[O-])Sc2ccc(N)cc2)cc1 (stereo unspecified)	?	5.6µM*	-1%	10%	40µM*	-26%
CC(=O)N1CCN(CC(O)COc2ccc(Br)cc2)CC1 (stereo unspecified)	56µM*	-22%	?	nt	8.9µM*	18µM*
Cc1cc2oc3c(c(=O)c2cc1C)C(c1ccc(F)cc1)N(CCCN1CCOCC1)C3=O (stereo unspecified)	4%	-8%	25%	-3%	?	-16%

Assay outcomes (PubChem)
